Screening data from PubChem BioAssay.
Giardia FBPA inh: qHTS Assay for Inhibitors of Fructose-1,6-bisphosphate Aldolase from Giardia Lamblia; 290,000 tested, 0.71% active; A8B2U2; Potency, µM (titrated, usually from 59.6 µM), hits mostly inhibitors; purified Giardia FBPA; note: nearly all actives have a fitted effect of over 55% in size
Target sequence (A8B2U2 whole entry, looked up): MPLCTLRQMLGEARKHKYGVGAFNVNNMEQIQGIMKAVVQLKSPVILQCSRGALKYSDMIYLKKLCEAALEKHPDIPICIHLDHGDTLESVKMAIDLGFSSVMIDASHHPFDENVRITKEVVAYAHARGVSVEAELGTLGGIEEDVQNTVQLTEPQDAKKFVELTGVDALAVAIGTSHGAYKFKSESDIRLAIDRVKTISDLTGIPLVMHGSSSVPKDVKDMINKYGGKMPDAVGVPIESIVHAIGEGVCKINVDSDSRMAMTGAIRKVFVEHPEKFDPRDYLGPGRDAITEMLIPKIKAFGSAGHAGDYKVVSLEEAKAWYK
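Giardia FBPA (40 nM reagent) was preincubated 10 min at RT with compound (up to 57.5 uM final), then substrate plus GAPDH/TPI/NAD/arsenate coupling system with diaphorase/resazurin was added; resorufin fluorescence (525/598 nm) was read after 20 min.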
Shiga toxin inh: A qHTS for Small Molecule Inhibitors of Shiga Toxin | 290,000 tested, 9.2% active | inhibition, % at 38.7 µM | Vero cells, Shiga toxin protein synthesis inhibition reporter | AID 2315, 2010; in the data active = inhibition mostly above about 28%, no sharp cut-off; inactive = mostly below about 43%
Cycloheximide cs: Cycloheximide Counterscreen for Small Molecule Inhibitors of Shiga Toxin | AID 2314, 2010 | cell reporter, cycloheximide protein synthesis inhibition counterscreen | max response, % | 300,000 tested, 12% active; in the data active = max response mostly above about 13%, no sharp cut-off; inactive = mostly below about 14%; note: read at 38.3 µM for the half of the compounds with a filed dose
NS1 inh: qHTS Assay for Inhibitors of Influenza NS1 Protein Function | AID 2326, 2010 | Potency, µM (highest dose often 46.1 µM) | 270,000 tested, 0.4% active; calls by dose curve; note: actives are rising curves; nearly all actives have a fitted effect of over 50% in size
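In this qHTS, NS1 from influenza A is expressed in budding yeast, where it slows growth. Cells are switched from glucose to 2% galactose medium (pH 6.0, -URA), treated with compound, and growth recovery is read at OD600.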
Pf growth 48h: Primary qHTS for delayed death inhibitors of the malarial parasite plastid, 48 hour incubation. Potency, µM (doses to about 28.7 µM), usual class: inhibitors. P. falciparum luciferase growth in erythrocytes, 48 h. 310,000 tested, 5.9% active. AID 504832, 2011
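Luciferase-expressing parasites in RBCs, 2% Hct / 0.1% parasitemia final; RPMI 1640 + 0.5% Albumax; 37 C, 5% CO2, one generation; luminescence read-out, lower signal = inhibition.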
Pf growth 96h: Primary qHTS for delayed death inhibitors of the malarial parasite plastid, 96 hour incubation. 320,000 tested, 6.9% active. Potency, µM (titrated, usually from 28.7 µM), hits mostly inhibitors. P. falciparum luciferase reporter growth, 96 h
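Erythrocytes infected with luciferase-expressing P. falciparum were dispensed at 2% hematocrit and 0.05% parasitemia (final), then incubated with compounds 96 hours at 37 C in 5% CO2. Luminescence after detection reagent addition reported growth.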
Numbers stand for hits; - = inactive; ? = inconclusive; . = no result given; + = active, no number. A selection: hits, their analogues and other compounds. The true share with any hit is near 21%. Unless noted, calls come from the whole dose curve; as a rule, active = well fitted curve in the direction sought with a large enough effect; inconclusive = small, poorly fitted or top-dose-only effect, or another doubt; inactive = no such curve, though single readings can be large; an effect the other way counts as inactive or inconclusive.

SMILES	Giardia FBPA inh	Shiga toxin inh	Cycloheximide cs	NS1 inh	Pf growth 48h	Pf growth 96h
Cc1ccc(N(CC(=O)N2CC(=O)Nc3ccccc32)S(=O)(=O)c2ccc3c(c2)OCCO3)cc1	-	-	-	-	12µM	?
Fc1cccc(Cl)c1C1Nc2cccc3cccc(c23)N1	-	-	24	-	?	-
Cc1ccc(NS(=O)(=O)c2ccc(Cl)c(C(=O)Nc3ccccc3-c3nc4ccccc4[nH]3)c2)cc1C	-	-	-	?	10µM	12µM
O=C(Nc1cc(C(F)(F)F)cc(C(F)(F)F)c1)c1cc(Cl)ccc1O	-	-	-	.	.	.
Cc1onc(-c2c(Cl)cccc2Cl)c1C(=O)NCc1ccccn1	-	-	-	-	-	2.1µM
COc1ccc2c(Cl)c(C(=O)N/N=C/c3cccnc3)sc2c1	-	47	20	-	?	-
O=c1cc(-c2ccc(O)cc2)oc2cc(O[C@H]3OC(CO)C(O)C(O)C3O)cc(O)c12 (stereo not given in full)	-	.	.	.	.	.
CCOC(=O)N/N=C(\C)c1ccc(Br)cc1	-	-	31	-	.	12µM
O=[N+]([O-])c1ccc(O)c(C2=NNC(c3ccccc3F)C2)c1 (stereo not given)	-	84	40	-	-	-
COc1ccccc1N1CC(C)(C)C(=O)N(C(=O)c2c(F)cccc2Cl)C1=S	-	-	-	-	?	?
Cn1c(=O)c(C(=S)NC(=O)C2CC2)c(N)n(Cc2ccccc2)c1=O	-	-	-	-	9.28µM	-
CCN1C(=O)c2cccc3c(NC(=O)c4ccc5c(c4)OCCO5)ccc1c23	-	-	13	-	-	?
CCCn1c(SCC(=O)NC2CCC(C)CC2)n[nH]c1=O (stereo not given)	.	.	.	.	-	-
Cc1cc2c3c(c1C)C1(C(=O)N3C(C)(C)CC2C)C(C#N)=C(N)Oc2n[nH]c(C)c21 (stereo not given)	-	-	-	-	?	-
N#Cc1c2c(c(NCCOCCO)n3c1nc1ccccc13)CCCC2	-	-	-	.	?	-
O=C(NC1CCCCC1)N1CCC(c2nc(-c3ccc(S(=O)(=O)N4CCCC4)cc3)no2)CC1	-	-	-	-	?	-
COc1ccccc1CN(Cc1cc2c(C)ccc(C)c2[nH]c1=O)Cc1nnnn1Cc1ccco1	-	-	-	-	4.65µM	.
S=C(Nc1ccc(Cl)c(Cl)c1)NC1CCCCC1	-	+	56	-	13µM	-
CCNC(=S)SCCOc1ccc(C)cc1	-	-	-	-	-	-
O=C(CNC(=O)c1ccc(OC(F)F)cc1)Nc1cccc(S(=O)(=O)N2CCCC2)c1	.	.	.	.	?	-
CNc1ccc(/C=C/C(=O)c2cccc3ccccc23)cc1[N+](=O)[O-]	-	-	-	-	?	?
O=C(Cn1cccc1C(=O)c1ccccc1)NCc1ccccc1Cl	.	75	38	-	-	-
COC(=O)c1cc(NC(C)=O)ccc1N1CCOCC1	-	-	-	-	-	-
COc1ccc(C(=O)c2c(C)oc3ccc(O)cc23)cc1	-	32.3	28.9	-	-	-
COc1ccccc1C(=O)NCC(=O)OCc1csc(-c2ccccc2)n1	-	-	-	-	-	-
SMILES	Giardia FBPA inh	Shiga toxin inh	Cycloheximide cs	NS1 inh	Pf growth 48h	Pf growth 96h
O=C(Nc1ccon1)Nc1ccc(F)cc1F	-	-	-	-	-	-
Clc1ccc2c(c1)C(C1=NCCN1)c1ccccc1CS2 (stereo not given)	-	-	-	-	?	-
CCCN1CCN(C(=O)CN2C(=O)CC(C)(C)S(=O)(=O)c3ccccc32)CC1	-	-	-	-	-	15µM
CN[C@]1(C)[C@H]2CC[C@@H](C2)C1(C)C	-	.	.	.	.	.
CN(CC(=O)Nc1ccc(F)cc1)C(=O)c1ccc(N2C(=O)CCC2=O)cc1	.	.	.	.	-	-
O=C(Nc1ccccc1C(F)(F)F)C(O)(c1ccccc1)C1CCCCC1 (stereo not given)	.	.	.	.	?	-
CCOc1ccc(-n2c(Cc3cc(=O)[nH]c(=O)[nH]3)nnc2SCC(=O)NC2CCCC2)cc1	-	-	-	-	.	10µM
CC(C)(C)NC(=O)COc1ccc(-c2ccccc2)cc1	-	86	30	-	.	-
CCOc1ccc(NC(=O)c2nccnc2CO)cc1	-	93	46	-	-	-
COc1cc2c(cc1NC(=O)c1ccncc1)oc1ccccc12	-	-	-	-	.	-
